Reference: ChEMBL document CHEMBL1157539, “Thousands of chemical starting points for antimalarial lead identification” (Nature, 2010)

Experiments:
Type in all cases: functional
[1] = test system: Plasmodium falciparum; assay: GSK_TCMDC: Inhibition of Plasmodium falciparum 3D7 in whole red blood cells, using parasite LDH activity as an index of growth. Test compounds present at 2uM
[2] = test system: Plasmodium falciparum; assay: GSK_TCMDC: Inhibition of Plasmodium falciparum Dd2 in whole red blood cells, using parasite LDH activity as an index of growth. Test compounds present at 2uM
[3] = test system: HepG2; assay: GSK_TCMDC: Percent inhibition of human HepG2 cell line. Test compounds present at 10uM.

## Cl.N#Cc1ccc2c(c1)CCN(CCC1CCC(NC(=O)/C=C/c3nc4ccccc4s3)CC1)CC2 (centres undefined)
[1]
  Inhibition: 90%
[2]
  Inhibition: 0%
[3]
  Inhibition: 6%

## COc1cc2ncnc(NCCc3ccccc3Cl)c2cc1OC
[1]
  Inhibition: 88%
[2]
  Inhibition: 11%
[3]
  Inhibition: 0%

## O=C(Nc1cccc(-c2nn3ccccc3c2-c2ccnc(Nc3ccccc3)n2)c1)c1c(F)cccc1F
[1]
  Inhibition: 98%
[2]
  Inhibition: 98%
[3]
  Inhibition: 69%

## CCCCCCOc1ccc(/C(N)=N\Cc2ccccc2)c2c1CCCC2.Cl
[1]
  Inhibition: 96%
[2]
  Inhibition: 35%
[3]
  Inhibition: 62%

## O=C(NC1CC1)c1ccc(Cn2c(SCc3cccc(Cl)c3)nc3ccccc3c2=O)cc1
[1]
  Inhibition: 90%
[2]
  Inhibition: 70%
[3]
  Inhibition: 2%

## CCC1CN(S(=O)(=O)c2ccc3c(c2)NC(=O)CC(=O)N3)c2cc(Cl)ccc2O1 (centres undefined)
[1]
  Inhibition: 99%
[2]
  Inhibition: 65%
[3]
  Inhibition: 0%

## Cc1nc(N)nc(N)c1OCCCOc1cccc(Cl)c1Cl.Cl
[1]
  Inhibition: 93%
[2]
  Inhibition: 95%
[3]
  Inhibition: 59%

## Cc1nc2nc(N)nc(N)c2c(C)c1Cc1ccc(C#N)cc1.Cl
[1]
  Inhibition: 96%
[2]
  Inhibition: 4%
[3]
  Inhibition: 69%

## COc1cc2ncnc(Nc3ccc4nc(-c5ccccc5)[nH]c4c3)c2cc1OC.Cl
[1]
  Inhibition: 92%
[2]
  Inhibition: 32%
[3]
  Inhibition: 15%

## COCCOC(=O)C(=O)c1c(-c2ccccc2)c(-c2ccc(OC)c(OC)c2)c2c3cc(OC)c(OC)cc3ccn12
[1]
  Inhibition: 100%
[2]
  Inhibition: 100%
[3]
  Inhibition: 4%

## CCCCCN1CCCC(NS(=O)(=O)c2ccc(C(=O)Nc3cccc(C(F)(F)F)c3)cc2)C1.O=C(O)C(F)(F)F (centres undefined)
[1]
  Inhibition: 97%
[2]
  Inhibition: 3%
[3]
  Inhibition: 30%

## O=C(O)C(F)(F)F.O=[N+]([O-])c1cccc(CNCC2CCN(Cc3ccc(-c4ccccc4)cc3)CC2)c1
[1]
  Inhibition: 100%
[2]
  Inhibition: 91%
[3]
  Inhibition: 28%

## CCCC(=O)c1cnc2c(I)cccc2c1Nc1ccccc1C
[1]
  Inhibition: 90%
[2]
  Inhibition: 26%
[3]
  Inhibition: 7%

## CC(C)(Oc1ccc(Cl)cc1)C(=O)NCCC1CCN(CCCCCNC(=O)/C=C/c2ccc(Cl)c(Cl)c2)CC1
[1]
  Inhibition: 87%
[2]
  Inhibition: 37%
[3]
  Inhibition: 73%

## CN1CCN(c2ccnc3ccc(NC(=O)Cc4ccc(-c5ccncc5)c5ccccc45)cc23)CC1
[1]
  Inhibition: 100%
[2]
  Inhibition: 100%
[3]
  Inhibition: 32%

## O=C(NC1CCN(Cc2ccccc2)CC1)c1csc2nc(-c3ccc(Cl)cc3)cn12
[1]
  Inhibition: 98%
[2]
  Inhibition: 14%
[3]
  Inhibition: 19%

## CCc1cc2c(cc1OCCN(C)C)N(C(=O)Nc1ccc(-c3ccncc3)c(Cl)c1)CC2
[1]
  Inhibition: 95%
[2]
  Inhibition: 7%
[3]
  Inhibition: 18%

## Cc1cc(C(=O)N(Cc2ccc(-c3ccc(CNCCc4ccc(S(C)(=O)=O)cc4)cn3)cc2)C(C)CN(C)C)ccc1[N+](=O)[O-].O=C(O)C(F)(F)F (centres undefined)
[1]
  Inhibition: 99%
[2]
  Inhibition: 46%
[3]
  Inhibition: 17%

## CCOC(=O)c1cn(CC)c2cc(OCc3ccccc3)ccc2c1=O
[1]
  Inhibition: 97%
[2]
  Inhibition: 96%
[3]
  Inhibition: 2%

## CC(=O)N(Cc1nc(-c2cc(Cl)c(Cl)s2)cs1)c1c(C)cccc1C
[1]
  Inhibition: 98%
[2]
  Inhibition: 95%
[3]
  Inhibition: 5%

## CC(C)CCn1c(Sc2ccc(C#N)c([N+](=O)[O-])c2)nnc1-c1ccc(Cl)cc1
[1]
  Inhibition: 90%
[2]
  Inhibition: 39%
[3]
  Inhibition: 25%

## C(=N\Nc1nccc2sc(-c3ccccc3)cc12)/c1cccnc1
[1]
  Inhibition: 97%
[2]
  Inhibition: 10%
[3]
  Inhibition: 0%

## CS(=O)(=O)CCNCc1cccc(-c2cc3c(Nc4ccc5c(cnn5Cc5ccccc5)c4)ncnc3s2)c1.O=C(O)C(F)(F)F
[1]
  Inhibition: 100%
[2]
  Inhibition: 100%
[3]
  Inhibition: 36%

## CCCc1c(C(=O)Nc2ccc3c(c2)CCN(C2CCC2)CC3)cnn1-c1ccc(Cl)cc1.O=C(O)C(F)(F)F
[1]
  Inhibition: 92%
[2]
  Inhibition: 12%
[3]
  Inhibition: 64%

## Cc1ccc(Cn2ncc(N3CC(C)NC(C)C3)c(Cl)c2=O)cc1NC(=O)Nc1ccc(-c2ccccc2)cc1.O=C(O)C(F)(F)F (centres undefined)
[1]
  Inhibition: 100%
[2]
  Inhibition: 29%
[3]
  Inhibition: 51%

## Cc1[nH]c(-c2ccc(F)cc2)cc1C(=O)NC1CCN(Cc2ccccc2)CC1
[1]
  Inhibition: 84%
[2]
  Inhibition: 9%
[3]
  Inhibition: 6%

## CC(=O)N[C@H](C(=O)Nc1ccc(-c2cccc(-c3nc4cccc(C)c4[nH]3)c2)cc1)C(C)C
[1]
  Inhibition: 89%
[2]
  Inhibition: 10%
[3]
  Inhibition: 9%

## O=C(Nc1ccc(-c2ccc(-c3nc4ccccc4[nH]3)s2)cc1)c1ccncc1
[1]
  Inhibition: 94%
[2]
  Inhibition: 95%
[3]
  Inhibition: 21%
